# BAZ2B block – blocks human BAZ2B | AlphaScreen BAZ2B-H3K14Ac peptide displacement | hit rate 4.4% among 360,000 | Potency, µM (series often up to 114 µM), without a hit: at the top dose activity change, negative = inhibition, hits mostly inhibitors | Q9UIF8; further: potency means the concentration at half of the fitted maximal effect; on the % scale 0 is the no-effect control and ±100 the full control effect; nearly all actives have a fitted effect of over 60% in size
#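 In this displacement format the biotinylated H3(5-23) peptide acetylated at Lys14 serves as ligand at 50 nM, with BAZ2B at 50 nM in PBS pH 7.4 containing 0.01% Tween-20. Donor and acceptor beads are 10 ug/mL final.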
# CtBP-E1A blk – inhibitors of CtBP/E1A interaction; AlphaScreen GST-E1A/His-CtBP binding, 1536-well; stronger effect = lower value; activity change, % (test concentration not listed); hit rate 0.49% among 340,000; in the data active means activity change below about -65%; inconclusive means mostly about -30% to -63%; further: on the % scale 0 is the no-effect control and ±100 the full control effect
#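 Protein mix (5X: 125 nM each GST-E1A, His-CtBP) was incubated with pinned compound 2 h at 37 deg C in dark, in 50 mM Tris pH 8.0 buffer with 300 mM NaCl. Glutathione donor and nickel acceptor beads followed; AlphaScreen signal read after 1 h.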
# HP1b binding inh – blocks HP1-beta chromodomain binding to methylated histone tails; P83916; AlphaScreen HP1-beta / biotin-H3K9me3 peptide binding; Potency, µM (series often up to 114 µM), for the others: top-dose activity change, negative = inhibition, usual class: inhibitors; hit rate 0.56% among 390,000; AID 540317; further: potency means the concentration at half of the fitted maximal effect; nearly all actives have a fitted effect of over 70% in size
# Target sequence (P83916 whole entry, looked up): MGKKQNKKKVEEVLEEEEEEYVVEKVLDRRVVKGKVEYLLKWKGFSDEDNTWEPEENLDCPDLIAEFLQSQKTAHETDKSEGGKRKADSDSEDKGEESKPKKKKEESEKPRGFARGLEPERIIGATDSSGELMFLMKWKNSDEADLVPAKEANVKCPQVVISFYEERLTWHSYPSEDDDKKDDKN
#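 Compound inhibition of the preformed complex between 50 nM HP1-beta and 50 nM biotinylated H3K9me3 peptide was read by AlphaScreen. Buffer was PBS pH 7.4 with 0.01% Tween-20. Incubations ran 30 min at room temperature, with 10 ug/mL donor/acceptor beads.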
# JMJD2A Tudor inh – inhibitors of human JMJD2A Tudor domain. O75164. AlphaScreen JMJD2A-Tudor / H3K4me3 peptide binding. Potency, µM (top dose mostly 114 µM), for inactives: at the highest dose activity change, negative = inhibition, most hits filed as inhibitors. hit rate 4.4% among 390,000. AID 504339; further: potency means the concentration at half of the fitted maximal effect; on the % scale 0 is the no-effect control and ±100 the full control effect; nearly all actives have a fitted effect of over 50% in size
# Six1-Eya2 blk – blocks human Six1 binding to Eya2; AlphaScreen GST-Six1/His-Eya2 binding, biochemical; stronger effect = lower value; activity change, % (no concentration beside the values); hit rate 0.56% among 360,000; AID 651725; in the data active means activity change below about -65%; inconclusive means mostly about -30% to -63%; further: on the % scale 0 is the no-effect control and ±100 the full control effect
#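 Compounds are tested against tagged Six1 and Eya2 proteins bridged by glutathione donor and nickel acceptor beads; after a one-hour incubation at 37 °C without light, AlphaScreen emission is recorded.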
# G9a block – inhibitors of human histone lysine methyltransferase G9a. G9a H3K9 monomethylation, AlphaScreen, 2 h. Potency, µM (highest dose often 102 µM), inactives show at the highest dose activity, negative = inhibition, most hits filed as inhibitors. hit rate 8.8% among 350,000. AID 504332; further: potency means the concentration at half of the fitted maximal effect; on the % scale 0 is the no-effect control and ±100 the full control effect; nearly all actives have a fitted effect of over 75% in size
# Target sequence (Q96KQ7 913-1193 limits assumed): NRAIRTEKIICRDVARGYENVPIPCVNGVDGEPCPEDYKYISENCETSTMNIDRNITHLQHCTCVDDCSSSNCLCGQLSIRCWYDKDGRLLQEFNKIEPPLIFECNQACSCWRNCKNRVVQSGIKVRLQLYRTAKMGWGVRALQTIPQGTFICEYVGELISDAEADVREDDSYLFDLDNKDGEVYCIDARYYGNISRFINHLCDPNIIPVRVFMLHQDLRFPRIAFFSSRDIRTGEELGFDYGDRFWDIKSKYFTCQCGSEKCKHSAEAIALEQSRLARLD
#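 Signal arises when biotinylated H3K9 peptide, once monomethylated, bridges streptavidin donor and antibody-captured acceptor beads. Enzyme at 20 nM was preincubated 15 min with test compounds; peptide 500 nM and SAM 20 uM then reacted for 2 h.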
# * = called active by the depositor; ? = inconclusive; · = no result given; [ ] = dose if it differs, or a comment. In the library only some 10% were active in any assay of this set; here they are far more common. Unless noted, the call rests on the fitted dose curve; in most records, active means well fitted inhibition curve with a large enough effect; inconclusive means small, poorly fitted or top-dose-only effect; inactive means no such curve, though single readings can be large or run the other way.
SMILES,BAZ2B block,CtBP-E1A blk,HP1b binding inh,JMJD2A Tudor inh,Six1-Eya2 blk,G9a block
CCCCNC(=O)c1nc(-c2cc3ccccc3[nH]2)oc1-c1ccccc1,·,0,·,·,5,·
Cc1oc(C)c2c(=O)cc(-c3ccc4c(c3)OCO4)cc(OC(=O)c3cccc(Cl)c3)c12,-15%,·,17%,-34%,·,?
C[n+]1ccc(C(=O)NCCC[N+](C)(C)C)cc1/C=N/O,-13%,-12,48%,-11%[57.1 µM],4,-2%
COCCCN1C(=O)C(=O)/C(=C(/O)c2ccc(S(=O)(=O)N3CCCCC3)cc2)C1c1ccc(OC)cc1 (stereo not drawn),-3%,2,20%,-28%,3,·
O=C(CC1C(=O)NCCN1CC1CCCCC1)NCc1ccc(Cl)cc1 (stereo not drawn),-7%,·,30%,-3%,3,-41%
CC(C)N1C(=S)N(Cc2ccco2)C(=O)C1CC(=O)Nc1ccccc1 (stereo not drawn),?,-12,20%,-19%,-2,50µM*
CCCc1[nH]n(-c2ccc([N+](=O)[O-])cc2)c(=O)c1C=NCCCn1ccnc1,50µM*,-12,-12%,-26%,-20,16%[12.7 µM]
C#CCOC(=O)CCCNc1ccc([N+](=O)[O-])cc1[N+](=O)[O-],50µM*,0,-22%,56µM*,-10,-23%[59 µM]
O=C(O)c1cc(=O)n(Cc2ccccc2)c(=O)[nH]1,?,3,17%,28µM*,-1,16µM*
Cc1ccc(C(=O)c2ccc(C)cc2)cc1,82%,22,97%,53%,10,54%
C=CCc1cc(C)ccc1OCCOCCn1ccnc1,32µM*,-11,28µM*,3.2µM*,-19,10µM*
CCN(CC)CCOC(=O)c1ccc(N/C=C(/C#N)c2nc(-c3ccc(OC)cc3)cs2)cc1,?,-4,?,56µM*,-3,11µM*
CCOC(=O)c1ccc(NC2=CC(=O)C(=O)c3ccccc32)cc1,?,-12,?,?,-21,?
O=C(NC1CCS(=O)(=O)C1)c1cc(-c2ccccc2)nc2ccccc12 (stereo not drawn),-13%,18,5%,-11%,-2,9%
COc1ccc(N2CCN(C(=O)c3ccc4c(c3)N(Cc3ccc(F)cc3)C(=O)c3ccccc3S4=O)CC2)cc1 (stereo not drawn),-39%,·,7%,?,·,?
CCn1cc(C(=O)O)c(=O)c2cc(F)c(N3CCN(C(=S)NC(=O)c4c(OC)cccc4OC)CC3)cc21,56µM*,0,4%,?,-6,35µM*
Cc1cccc2nc(-c3ccccn3)c(Nc3ccccc3)n12,8.9µM*,·,5%,40µM*,·,3%[59 µM]
CO[C@H]1CN(C)C(=O)c2cc(NC(=O)C3CCCC3)ccc2OC[C@@H](C)NC[C@H]1C,·,-16,·,·,4,·
CCCN(C(=O)c1cn(C)c(=O)c2cc(OC)c(OC)cc12)c1ccc(CC)cc1,-9%,·,12%,-12%,·,-20%[59 µM]
COc1ccc2[nH]c3c(N4CCc5ccccc5C4)ncnc3c2c1,?,-22,-18%,?,-20,45µM*
Cc1ccc(NC2CCCN(C(=O)C3CCCCC3)C2)cc1C (stereo not drawn),79µM*,-23,12%,-35%,-21,·
CCN(C(=O)CCc1nnc2ccc(N3CCC4(CC3)OCCO4)nn12)c1ccccc1,-15%[57.1 µM],0,35%,-24%,4,-4%
CC[n+]1ccc(C)c2cc(P(=O)(c3ccccc3)c3ccccc3)ccc21,45µM*,-15,?,?,3,?
O=S(=O)(Nc1ccc(-c2ccc3nncn3n2)cc1)c1cccs1,-1%,-10,-8%,-15%,-4,2%
Cc1ccc(OCC(=O)N(Cc2ccc(N(C)C)cc2)CC2CCCO2)cc1C (stereo not drawn),32µM*,·,?,50µM*,·,14µM*
SMILES,BAZ2B block,CtBP-E1A blk,HP1b binding inh,JMJD2A Tudor inh,Six1-Eya2 blk,G9a block
CCCn1c(N)c(C(=O)CSc2nnc(-c3ccoc3C)n2C)c(=O)n(C)c1=O,-6%,-3,39%,-7%,-6,-9%[59 µM]
CN1CCN(c2oc(-c3ccccc3Cl)nc2S(=O)(=O)c2ccccc2)CC1,-32%,-22,?,?,-15,?
COc1ccc(NS(=O)(=O)c2cc3c(cc2C)N(C)CCO3)c(OC)c1,50µM*,-26,-10%,?,-26,?
Oc1c(Cl)cc(Cl)cc1CNc1ccccn1,1%,?,17%,-1%,-72*,·
O=S(=O)(Nc1nc2ccc(S(=O)(=O)N3CCCC3)cc2s1)c1ccc(F)cc1,?,-1,-9%,-28%,-3,40µM*
CC1=C(C(=O)Nc2ccccc2)C(c2ccc(Cl)cc2)n2c(s/c(=C/c3cccc(OCC(=O)O)c3)c2=O)=N1 (stereo not drawn),56µM*,-19,?,?,-5,?
COCCCn1c(=O)/c(=C\c2cccc(OC)c2OC)s/c1=C(/C#N)C(=O)Nc1ccc(C(=O)O)cc1,45µM*,-3,6%,-9%[11.4 µM],-1,-21%[59 µM]
C=C1CCN(C(CC(C)C)C(=O)NCc2ccc(OC)cc2)S(=O)(=O)c2ccccc21 (stereo not drawn),·,·,15%,-9%,·,·
O=S(=O)(Nc1cccc2nsnc12)c1ccccc1,3%,-7,7%,-19%,-4,-2%[59 µM]
Cc1ccc(CNC(=O)CN2c3cccc4cccc(c34)S2(=O)=O)cc1,4%,4,50%,-22%,1,12%[59 µM]
COc1ccccc1NCc1cccn1-c1nnc(N2CCCCCC2)s1,-2%[57.1 µM],·,-13%,45µM*,·,?
C=CCNCCCCOc1ccccc1-c1ccccc1,4%,8,13%,2%,10,-2%[59 µM]
CN(C)C(=O)CCc1nc2sc3c(c2c(=O)[nH]1)CCCC3,5%,4,27%,-4%,-2,-7%[59 µM]
COc1ccc(C2Nc3ccccc3C(=O)N2Cc2ccco2)cc1OC (stereo not drawn),·,·,?,-20%[57.1 µM],·,·
Cc1cc(C(=O)NCCCn2ccnc2)sc1-c1ccccc1,50µM*,-14,-4%,?,-21,?
Nc1cc(C(F)(F)F)ccc1Nc1ccccc1,50µM*,·,-15%,-23%,0,-51%
Cc1c(C)n(Cc2ccccc2)c2ccc(C(=O)N3CCN(c4ccccc4)CC3)cc12,?,·,?,14µM*,·,?

# Screening results from PubChem BioAssay.
